In PubChem BioAssay AID361 (National Center for Advancing Translational Sciences (NCATS), 2006):
Among all 51,000 compounds or so, about 600 (1.2%) were called active. Another 2% or so got no clear call; they are omitted. The sample holds actives, similar compounds and a random draw of the others, so the mix is not that of the screen. A number with no mark means an inactive call. No stated cut-off is given here; in the data, active means potency below about 11 µM; inconclusive means mostly about 12 µM to 25 µM; inactive means weaker than that;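 the screen sought inhibitors and activators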.

Tested on: pyruvate kinase (Bacillus stearothermophilus)
Assay: Pyruvate Kinase
Conditions: purified pyruvate kinase, luminescence ATP production; ribose 5-phosphate activator present at AC10
Experimental: Pyruvate kinase (partially purified from Bacillus stearothermophilus) was assayed for its ability to generate ATP from ADP using phosphoenolpyruvate (PEP) as a substrate. ATP generation was detected in a coupled reaction by luciferase-mediated luminescence, an ATP-dependent process. Pyruvate kinase substrates, PEP and ADP, were present in the assay at Km and […]-fold below Km respectively. The enzyme was assayed at an intermediate level of activity to screen for inhibitors and activators. In addition, ribose 5 phosphate, a positive modulator of pyruvate kinase, was included in the assay at AC10 in order to identify possible potentiators.
NCGC Assay Protocol Summary:
Three uL of substrate mix (final concentration, 50 mM imidazole pH 7.2, 50 mM KCl, 7 mM MgCl2, 2 mM PEP, 0.1 mM ADP, 0.7 nM ribose 5 phosphate, 0.01% Tween 20, 0.05% BSA) was dispensed into 1536 well plates. 23 nL of compound were delivered by a pin tool and 1 uL of enzyme mix (final concentration, 10 nM pyruvate kinase, 50 mM imidazole pH 7.2, 0.05% BSA) was added. After centrifugation at 1000 rpm for less than a minute, plates were incubated at room temperature for 2 hours. Three uL of detection and kinase stop mix (PKLight, Cambrex) was added, the plates centrifuged, and luminescence read by a ViewLux (Perkin Elmer) at 5 second exposure/plate. Data were normalized to the controls for AC100 stimulation (5 uM ribose 5 phosphate) and to AC100 inhibition (110 uM luteolin).
Potency means the concentration at half of the fitted maximal effect.

Structure (SMILES) | Potency
CC1CCCN(C(=O)Cn2c(=O)oc3ccccc32)C1 (stereo not drawn) | > 57 µM
O=C(Nc1ccc(NC(=O)c2cccs2)cn1)c1ccco1 | 7.2 µM (active)
Cn1c(=O)c(=O)n(C)c2cc(S(=O)(=O)NCCc3ccccc3)ccc21 | > 57 µM
Fc1ccc2[nH]c3c(N4CCN(Cc5ccc6c(c5)OCO6)CC4)ncnc3c2c1 | > 25.6 µM
COc1ccc2[nH]c(=O)c(-c3noc(-c4ccc(F)cc4)n3)cc2c1 | > 57 µM
CC(C(=O)Nc1ccccc1-c1ccccc1)N1CCOCC1 (stereo not drawn) | > 57 µM
CC1CCN(C(=O)Cn2cc(C(=O)c3ccco3)c3ccccc32)CC1 | > 57 µM
CCCc1cc(=O)oc2c(C)c(O)c(CN3CCCCC3)cc12 | > 25.6 µM
CCc1nnc(NC(=O)CSc2nnc(-c3ccncc3)n2Cc2ccccc2)s1 | > 57 µM
CN1CCN(c2ccc(NC(=O)COc3ccc(Cl)cc3Cl)cc2)CC1 | > 57 µM
O=c1oc2cc(O)ccc2cc1-c1ccc(F)cc1 | > 57 µM
O=S(=O)(N1CCOCC1)N1CCN(c2ccccc2F)CC1 | > 57 µM
COc1ccc(OC)c2c(N)c(C#N)c(C(F)(F)C(F)(F)F)nc12 | > 25.6 µM
CCc1nnc(NC(=O)c2nc3nccc(C)n3n2)s1 | > 57 µM
Cc1nn(Cc2ccccc2)c(Cl)c1C(=O)OC1CCOC1=O (stereo not drawn) | > 57 µM
CC(C)OC(=O)c1cc(NC(=O)C2C3CCC(O3)C2C(=O)O)cc(C(=O)OC(C)C)c1 (stereo not drawn) | 6.13 µM (active)
COc1ccccc1Cc1nc(-c2ccc(C)cc2)no1 | > 57 µM
CC(C)c1nc(-c2ccccn2)no1 | > 57 µM
Cc1ccc2cccc(S(=O)(=O)N3CCN(c4ccccc4F)CC3)c2n1 | 6.92 µM (active)
COc1cc(OC)cc(C(=O)Nc2ccc(-c3nc4ccccc4o3)c(O)c2)c1 | > 57 µM
CCn1c(=N)n(CC(=O)c2cccc(OC)c2)c2ccccc21 | 38.1 µM
Cc1ccsc1C(=O)OCC(=O)c1cc(C)n(CC2CCCO2)c1C (stereo not drawn) | 0.617 µM (active)
CC(C)OC(=O)C(C#N)c1nc2ccccc2nc1N1CCN(Cc2ccc3c(c2)OCO3)CC1 (stereo not drawn) | > 25.6 µM
COCC(C)n1c(SCc2ccc(C(=O)OC)o2)nc2ccccc2c1=O (stereo not drawn) | > 57 µM
Cc1nc(SCC(=O)Nc2cc(C)on2)c2c(C)c(C)sc2n1 | > 57 µM

Structure (SMILES) | Potency
CCCC(=O)Nc1cccc(-c2cn3ccsc3n2)c1 | 49.6 µM
COc1ccc(OC)c(N=Cc2c(O)[nH]c3ccccc23)c1 | > 57 µM
CC(=O)c1cc2c(cc1N)OCO2 | > 57 µM
CC(Oc1ccc(Cl)cc1)C(=O)Nc1ncccn1 (stereo not drawn) | > 57 µM
CCN(CC)c1ccc2oc(=O)c(C)nc2c1 | > 57 µM
COc1ccccc1C(=O)Oc1ccc(N2C(=O)CCC2=O)cc1 | > 57 µM
Cc1nn(CC(=O)Nc2ccc3c(c2)nc(CN2CCCCC2)n3C)c(=O)c2ccccc12 | > 57 µM
CCCCC(CC)C(=O)Nc1ccc(Cl)cn1 (stereo not drawn) | > 57 µM
COc1ccc(CC(=O)n2nc(-c3cccnc3)nc2N)cc1 | > 57 µM
CCC(=O)Nc1ccc(C(=O)Nc2ccc3c(c2)C(=O)N(CC2CCCO2)C3=O)cc1 (stereo not drawn) | > 57 µM
COc1ccc(NC2CC(=O)N(C)C2=O)cc1 (stereo not drawn) | > 25.6 µM
COc1ccc(-c2cc3n(n2)CCc2nc4ccccc4n2-3)cc1 | 1.66 µM (active)
N#Cc1nc(Cc2ccccc2)oc1NCCc1ccccc1 | > 57 µM
Cc1cc(C)c2nc(SCCC#N)nc(C)c2c1 | 48.9 µM
COC(=O)c1ccc2c(=O)n(CC3CCCO3)c(=S)[nH]c2c1 (stereo not drawn) | > 57 µM
O=C(Nc1cnn(Cc2ccc(Cl)cc2)c1)C1CCCC1 | > 57 µM
COc1c(F)c(F)c(-c2csc(N)n2)c(F)c1F | > 57 µM
Cc1cc(C)nc(N2CCN(c3ncnc4c3oc3ccccc34)CC2)n1 | > 57 µM
O=C(Oc1ccc(-c2nc(-c3ccccn3)no2)cc1)c1ccccc1 | 6.85 µM (active)
Cn1c(=O)c2c(n(Cc3ccccc3)c1=O)NC(=O)C2CC(=O)N1CCc2ccccc2C1 (stereo not drawn) | > 57 µM
COCCn1c(-c2ccc(OC)c(OC)c2)nc2ccccc21 | > 57 µM
CCC(C)NC(=O)N[C@@H](CCSC)C(=O)O (stereo partly drawn) | > 57 µM
COc1cccc(N2CC(C(=O)Nc3c(C)cccc3C)CC2=O)c1 (stereo not drawn) | > 57 µM
OCCCN1c2ccccc2Nc2nnc(-c3ccccc3)cc21 | 6.08 µM (active)
CCN(CC)C(=O)CSc1nnc(-c2ccc(S(=O)(=O)NCc3ccccc3Cl)cc2)o1 | > 57 µM

Structure (SMILES) | Potency
Cc1noc(C)c1C(=O)OCC(=O)/C=C1\N(C)c2ccccc2C1(C)C | > 57 µM
COc1ccccc1CNCc1cccs1 | > 57 µM
CN(CCc1ccccn1)S(=O)(=O)c1ccc2c3c(cccc13)C(=O)N2 | > 57 µM
CCN(CC)S(=O)(=O)c1ccc2nc(CSc3nnnn3-c3ccc(O)cc3)[nH]c2c1 | > 57 µM
CN(C)CCCNc1c2c(c(C#N)c3nc4ccccc4n13)CCC2 | > 57 µM
COC(=O)c1[nH]c2ccccc2c1NS(=O)(=O)c1ccc(OC)cc1OC | > 57 µM
N#Cc1c2c(c(N3CCN(CCO)CC3)n3c1nc1ccccc13)CCCC2 | > 57 µM
Cc1cc(C)c2c(n1)nn1c(N3CCOCC3)cc(C)nc21 | > 57 µM
Cc1cc(=O)oc(C)c1C(=O)Nc1cnc2ccccc2c1 | > 57 µM
CN(C)c1nc(N)nc(CSc2nnnn2-c2cccc3ccccc23)n1 | 1.57 µM (active)
CCOC(=O)CSC1=C(C#N)C(c2ccco2)C(C(=O)OCc2ccccc2)=C(C)N1 (stereo not drawn) | > 57 µM
Cc1nnc(NC2=NCCCCC2)o1 | > 57 µM
COC(=O)c1ccccc1NC(=O)c1ccccc1NS(C)(=O)=O | > 57 µM
COc1cccc(NC(=O)c2ccccc2SC)c1 | > 57 µM
CC(C)(O)C#Cc1ccc(C(=O)N2CCC(C(N)=O)(N3CCCCC3)CC2)cc1 | > 57 µM
COc1cc(OC)cc(C(=O)Nc2ncc3c(n2)CC(C)(C)CC3=O)c1 | > 57 µM
COc1ccc(N(Cc2cc3cc(OC)ccc3[nH]c2=O)S(C)(=O)=O)cc1 | 7.73 µM (active)
N#Cc1c2c(c(-c3ccccc3)[nH]c1=O)CCCC2 | > 25.6 µM
COC(=O)c1sc(NC(=O)c2ccc(OC)cc2OC)nc1C | 0.093 µM (active)
c1ccc(-n2ncc3c2ncn2c(C4CCCCC4)nnc32)cc1 | > 57 µM
O=C(O)CSCc1nc2ccccc2s1 | > 57 µM
COc1ccc(CNC(=O)c2c(C)cc(=O)oc2C)cc1OC | > 25.6 µM
O=C(C1CCCO1)N1CCC(c2nc3ccccc3[nH]2)CC1 (stereo not drawn) | > 57 µM
C=CCn1c(C)cc(C(=O)CN2C(=O)c3ccccc3C2=O)c1C | 5.37 µM (active)
CNC(=O)CSc1nnc(CCc2ccccc2)n1-c1ccccc1 | > 57 µM

Structure (SMILES) | Potency
Cc1cc(Cl)c(S(=O)(=O)NCc2cccnc2)cc1OCC(N)=O | > 57 µM
Cc1cccc(-n2ncc3c(N4CCc5ccccc54)ncnc32)c1 | > 57 µM
CC(C)n1c(SCC(=O)Nc2ccccc2N2CCCCC2)nc2c1c(=O)n(C)c(=O)n2C | > 57 µM
COc1ccc(S(=O)(=O)N(CCCN2CCCC2=O)Cc2cc3c(C)ccc(C)c3[nH]c2=O)cc1 | > 57 µM
N#Cc1ccc(OCCN2C(=O)NC3(CCSC3)C2=O)cc1 (stereo not drawn) | > 57 µM
CSc1ccc(Cl)c(C(=O)OCC(=O)N2CC(C)OC(C)C2)c1 (stereo not drawn) | > 57 µM
O=C(NCc1ccco1)c1ccc(CS(=O)(=O)Cc2ccc(F)cc2)o1 | > 57 µM
CCCCCCn1c(CN2CCCCC2)nc2c1c(=O)n(C)c(=O)n2C | > 57 µM
Cc1cc(C(F)(F)F)c(C#N)c(SCC(=O)NC2CC2)n1 | > 25.6 µM
Cc1cccc(NC(=O)c2ccccc2NC(=O)C(C)(C)C)n1 | > 57 µM
Fc1ccc2nc(N3CCCCC3)sc2c1 | 41.1 µM
CC(C)C(=O)N1CCN(CCN=CC2=C(O)CC(c3ccco3)CC2=O)CC1 (stereo not drawn) | > 57 µM
CC(NCCO)C(=O)C12CC3CC(CC(C3)C1)C2 (stereo not drawn) | > 57 µM
CCCCC(=O)N(c1ccc(OC)cc1)C1C=CS(=O)(=O)C1 (stereo not drawn) | > 57 µM
O=C1CCC(C(=O)Nc2ccc(OC(F)F)cc2)N1 (stereo not drawn) | > 57 µM
Cc1cc(C)c(C#N)c(SCc2ccccc2C(=O)O)n1 | > 57 µM
Cc1ccc(NC(=O)CS(=O)CC(=O)N(c2ccccc2)C(C)C(=O)NC2CCCC2)cc1 (stereo not drawn) | > 57 µM
Cn1c(-c2ccco2)nc2cc3ccccc3cc21 | 0.493 µM (active)
Cc1cc(C(=O)COC(=O)CCCN2C(=O)c3ccccc3C2=O)c(C)n1C | > 57 µM
COC(=O)c1ccc(Oc2nc(NC(C)C)nc(SC)n2)cc1 | > 57 µM
Cn1c(SCc2c(F)cccc2Cl)nnc1-c1cnccn1 | > 57 µM
Cc1ccc2nc(-c3ccc(SCC(=O)Nc4cc(C)on4)nc3)[nH]c2c1 | 2.74 µM (active)
COc1cccc(N(CC(=O)NC2CCCC2)C(=O)Cn2nnc(-c3ccc(C)cc3)n2)c1 | > 57 µM
